We go through 1 compound from ChEMBL document CHEMBL2218924, “A broad activity screen in support of a chemogenomic map for kinase signalling research and drug discovery” (Biochem J, 2013).

Test [1] deals with Tyrosine-protein kinase SYK (Homo sapiens) (UniProt P43405). Particulars: at 10 µM.
Test [2] concerns the target T1, Mitogen-activated protein kinase kinase kinase 7 (Homo sapiens) (UniProt O43318).
T1 sequence (whole entry): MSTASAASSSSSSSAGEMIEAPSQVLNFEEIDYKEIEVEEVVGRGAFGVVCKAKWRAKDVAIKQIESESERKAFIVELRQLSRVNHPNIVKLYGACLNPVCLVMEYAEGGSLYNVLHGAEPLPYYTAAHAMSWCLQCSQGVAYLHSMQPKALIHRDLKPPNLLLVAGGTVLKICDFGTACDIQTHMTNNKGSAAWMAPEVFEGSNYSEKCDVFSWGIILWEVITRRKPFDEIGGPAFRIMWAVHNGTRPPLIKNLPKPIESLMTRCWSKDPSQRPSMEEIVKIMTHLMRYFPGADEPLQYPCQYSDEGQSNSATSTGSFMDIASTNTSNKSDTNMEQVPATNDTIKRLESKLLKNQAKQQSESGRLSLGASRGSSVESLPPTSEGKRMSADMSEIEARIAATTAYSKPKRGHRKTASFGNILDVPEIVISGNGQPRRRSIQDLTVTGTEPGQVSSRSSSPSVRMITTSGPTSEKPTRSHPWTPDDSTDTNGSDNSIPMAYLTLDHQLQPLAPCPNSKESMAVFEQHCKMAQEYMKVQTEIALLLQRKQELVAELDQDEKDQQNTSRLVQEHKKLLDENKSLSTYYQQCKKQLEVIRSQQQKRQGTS
Particulars: at 1 µM.

Test [3] deals with T1, Mitogen-activated protein kinase kinase kinase 7 (Homo sapiens). Particulars: at 10 µM.
The target of test [4] is T2, Serine/threonine-protein kinase TAO1 (Homo sapiens) (UniProt Q7L7X3).
T2 sequence (whole entry): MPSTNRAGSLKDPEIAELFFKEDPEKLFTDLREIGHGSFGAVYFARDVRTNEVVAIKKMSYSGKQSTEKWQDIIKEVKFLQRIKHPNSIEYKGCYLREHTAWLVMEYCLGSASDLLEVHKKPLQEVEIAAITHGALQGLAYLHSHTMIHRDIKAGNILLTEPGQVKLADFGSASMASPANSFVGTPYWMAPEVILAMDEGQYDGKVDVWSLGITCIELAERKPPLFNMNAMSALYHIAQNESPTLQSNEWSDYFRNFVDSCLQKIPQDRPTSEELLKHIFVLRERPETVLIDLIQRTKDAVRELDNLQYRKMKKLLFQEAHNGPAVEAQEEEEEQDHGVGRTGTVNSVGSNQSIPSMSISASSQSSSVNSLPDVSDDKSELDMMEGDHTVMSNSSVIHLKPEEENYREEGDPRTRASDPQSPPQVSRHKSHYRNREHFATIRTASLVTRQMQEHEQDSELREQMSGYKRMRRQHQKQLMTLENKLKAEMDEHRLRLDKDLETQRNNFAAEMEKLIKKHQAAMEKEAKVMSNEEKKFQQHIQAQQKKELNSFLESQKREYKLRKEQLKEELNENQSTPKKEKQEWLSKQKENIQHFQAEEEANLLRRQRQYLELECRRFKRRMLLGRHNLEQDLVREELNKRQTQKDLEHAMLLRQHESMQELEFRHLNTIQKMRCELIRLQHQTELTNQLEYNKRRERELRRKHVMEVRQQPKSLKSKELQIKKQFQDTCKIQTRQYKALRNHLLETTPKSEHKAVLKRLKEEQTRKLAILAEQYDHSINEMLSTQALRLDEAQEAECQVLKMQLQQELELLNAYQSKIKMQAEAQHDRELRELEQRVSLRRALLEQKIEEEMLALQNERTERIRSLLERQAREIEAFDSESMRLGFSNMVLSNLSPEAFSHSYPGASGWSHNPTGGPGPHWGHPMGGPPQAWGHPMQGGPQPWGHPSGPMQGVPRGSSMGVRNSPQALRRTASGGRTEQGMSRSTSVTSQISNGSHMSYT
Particulars: at 1 µM.

Test [5] has as its target T2, Serine/threonine-protein kinase TAO1 (Homo sapiens). The conditions noted are these: at 10 µM.
For test [6], the target named is T3, Serine/threonine-protein kinase TAO2 (Homo sapiens) (UniProt Q9UL54).
T3 sequence (whole entry): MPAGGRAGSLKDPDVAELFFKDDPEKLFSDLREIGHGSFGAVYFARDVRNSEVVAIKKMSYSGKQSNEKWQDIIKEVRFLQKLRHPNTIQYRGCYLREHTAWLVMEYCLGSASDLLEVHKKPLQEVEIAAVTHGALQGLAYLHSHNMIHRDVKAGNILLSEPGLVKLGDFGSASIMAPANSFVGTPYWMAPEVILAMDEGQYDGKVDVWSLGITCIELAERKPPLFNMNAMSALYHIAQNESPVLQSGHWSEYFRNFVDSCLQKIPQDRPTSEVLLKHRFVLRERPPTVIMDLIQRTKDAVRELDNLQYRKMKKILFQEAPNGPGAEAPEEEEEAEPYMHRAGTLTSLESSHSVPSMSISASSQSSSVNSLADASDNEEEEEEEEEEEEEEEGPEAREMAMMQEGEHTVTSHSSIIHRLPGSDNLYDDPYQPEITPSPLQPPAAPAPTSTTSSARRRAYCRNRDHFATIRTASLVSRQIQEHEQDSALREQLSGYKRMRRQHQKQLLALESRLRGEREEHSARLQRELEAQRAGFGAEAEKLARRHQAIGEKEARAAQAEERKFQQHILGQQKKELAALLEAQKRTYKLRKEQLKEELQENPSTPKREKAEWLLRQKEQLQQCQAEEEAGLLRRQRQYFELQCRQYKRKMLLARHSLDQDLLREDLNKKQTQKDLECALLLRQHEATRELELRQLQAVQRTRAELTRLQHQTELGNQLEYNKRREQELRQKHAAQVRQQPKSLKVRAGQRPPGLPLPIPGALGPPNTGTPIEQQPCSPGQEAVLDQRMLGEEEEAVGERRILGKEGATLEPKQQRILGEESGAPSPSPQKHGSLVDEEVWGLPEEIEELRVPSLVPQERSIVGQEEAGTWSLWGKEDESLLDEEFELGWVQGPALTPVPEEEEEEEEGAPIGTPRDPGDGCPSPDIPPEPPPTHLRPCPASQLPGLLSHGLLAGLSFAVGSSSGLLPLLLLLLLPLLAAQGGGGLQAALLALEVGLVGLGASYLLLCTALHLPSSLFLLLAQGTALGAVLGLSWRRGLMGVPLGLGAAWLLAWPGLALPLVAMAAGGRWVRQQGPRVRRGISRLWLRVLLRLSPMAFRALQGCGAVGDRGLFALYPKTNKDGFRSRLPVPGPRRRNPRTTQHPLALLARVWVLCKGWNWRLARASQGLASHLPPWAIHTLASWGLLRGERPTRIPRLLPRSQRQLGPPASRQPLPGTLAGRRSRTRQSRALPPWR
The conditions noted are these: at 1 µM.

In test [7] the target is T3, Serine/threonine-protein kinase TAO2 (Homo sapiens). The conditions noted are these: at 10 µM.
Test [8] concerns the target T4, Serine/threonine-protein kinase TAO3 (Homo sapiens) (UniProt Q9H2K8).
T4 sequence (whole entry): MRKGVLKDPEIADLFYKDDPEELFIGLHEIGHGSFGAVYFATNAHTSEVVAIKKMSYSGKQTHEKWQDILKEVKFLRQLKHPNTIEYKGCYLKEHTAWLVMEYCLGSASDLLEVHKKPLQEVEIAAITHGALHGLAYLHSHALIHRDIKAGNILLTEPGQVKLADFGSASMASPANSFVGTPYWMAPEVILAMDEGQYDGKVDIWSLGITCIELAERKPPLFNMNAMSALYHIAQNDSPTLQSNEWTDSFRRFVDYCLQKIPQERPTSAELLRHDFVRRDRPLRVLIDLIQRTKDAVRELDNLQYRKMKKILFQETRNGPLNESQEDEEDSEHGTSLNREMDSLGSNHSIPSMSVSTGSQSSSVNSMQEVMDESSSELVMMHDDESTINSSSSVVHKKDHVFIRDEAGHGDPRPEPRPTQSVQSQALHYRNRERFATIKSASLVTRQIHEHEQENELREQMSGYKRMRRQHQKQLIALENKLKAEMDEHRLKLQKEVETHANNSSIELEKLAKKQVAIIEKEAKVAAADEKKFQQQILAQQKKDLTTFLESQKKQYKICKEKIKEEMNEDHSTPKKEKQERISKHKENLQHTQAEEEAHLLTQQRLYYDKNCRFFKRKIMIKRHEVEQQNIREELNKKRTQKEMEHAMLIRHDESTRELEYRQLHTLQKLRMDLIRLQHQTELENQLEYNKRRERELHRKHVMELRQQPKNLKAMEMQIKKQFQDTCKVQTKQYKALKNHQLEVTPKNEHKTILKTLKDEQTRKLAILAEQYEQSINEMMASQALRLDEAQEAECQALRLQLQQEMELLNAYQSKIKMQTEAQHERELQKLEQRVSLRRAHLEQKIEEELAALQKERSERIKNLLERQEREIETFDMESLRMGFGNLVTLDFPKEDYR
Particulars: at 1 µM.

The target of test [9] is T4, Serine/threonine-protein kinase TAO3 (Homo sapiens). Particulars: at 10 µM.
For test [10], the target named is T5, Serine/threonine-protein kinase TBK1 (Homo sapiens) (UniProt Q9UHD2).
T5 sequence (whole entry): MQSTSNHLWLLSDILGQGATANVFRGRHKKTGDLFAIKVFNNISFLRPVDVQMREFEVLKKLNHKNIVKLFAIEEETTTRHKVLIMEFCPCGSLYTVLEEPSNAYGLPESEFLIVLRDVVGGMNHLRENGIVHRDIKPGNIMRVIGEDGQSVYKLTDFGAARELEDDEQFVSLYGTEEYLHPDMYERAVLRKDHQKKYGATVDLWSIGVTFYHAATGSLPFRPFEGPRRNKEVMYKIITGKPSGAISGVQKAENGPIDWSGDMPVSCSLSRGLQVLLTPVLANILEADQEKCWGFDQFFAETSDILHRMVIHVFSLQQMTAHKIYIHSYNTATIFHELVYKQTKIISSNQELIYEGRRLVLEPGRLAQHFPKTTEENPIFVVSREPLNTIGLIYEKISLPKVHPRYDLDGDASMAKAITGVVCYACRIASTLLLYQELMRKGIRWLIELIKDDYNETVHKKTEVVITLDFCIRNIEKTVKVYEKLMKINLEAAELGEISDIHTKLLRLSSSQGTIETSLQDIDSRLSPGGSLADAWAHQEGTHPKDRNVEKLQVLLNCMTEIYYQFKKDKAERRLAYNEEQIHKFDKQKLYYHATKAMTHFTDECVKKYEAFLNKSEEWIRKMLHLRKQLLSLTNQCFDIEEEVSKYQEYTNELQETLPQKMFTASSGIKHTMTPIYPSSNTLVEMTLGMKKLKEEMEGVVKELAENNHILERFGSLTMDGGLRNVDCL
The conditions noted are these: at 1 µM.

Take `O=C(Nc1cccc(Nc2nccc(Nc3cccc(C(F)(F)F)c3)n2)c1)C1CC1`: the residual activity in test [1] came to 75%; in [2] it was 105%; in test [3], 99%; in [4], 95%; in test [5], 56%; in test [6], 92%. Besides, the residual activity in test [7] amounted to 29%; in test [8], 104%; in test [9] it was 67%; in [10] it was 78%.
